KB-V1 MDR tox: KB-V1 MDR subline cytotoxicity; AID 1347076; KB-V1 MDR cells viability, CellTiter-Glo, 72 h; Potency, µM (titrated, usually from 46.1 µM), most hits filed as cytotoxic; 400,000 compounds, 3.4% hits; further: on the % scale 0 is the no-effect control and ±100 the full control effect; nearly all actives have a fitted effect of over 60% in size
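KB-V1, DMEM (no phenol red) + 10% FBS; cpd pin-transferred, titration series; 72 h, 37 degrees C; CellTiter-Glo, luminescence. Data normalized, curve-fit.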
SW480 rerep: inducers of DNA re-replication in SW480 colon cancer cells; SW480 DNA re-replication, Hoechst DNA content imaging, 48 h; Potency, µM (series often up to 46.1 µM), inactives show at the top dose re-replication activation, hits mostly activators; 340,000 compounds, 1.8% hits; AID 624297; further: % of control where 0% means no effect; nearly all actives have a fitted effect of over 55% in size
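Image-based DNA-content assay: after two days of treatment, nuclei were labelled with the DNA dye Hoechst and imaged, and hits were compounds raising the count of nuclei showing high fluorescence intensity.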
HT1080NT lethal: kills 2HG-producing HT-1080-NT fibrosarcoma cells. HT-1080-NT fibrosarcoma viability, CellTiter-Glo ATP luminescence, 48 h. Potency, µM (top dose mostly 46.1 µM), for the others: top-dose activity, negative = less viability, usual class: cytotoxic. 360,000 compounds, 1.6% hits;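 further: NT is the 2HG producing partner of a matched IDH1 knockdown line; 0% = DMSO-treated cells and -100% = media-only wells without cells; nearly all actives have a fitted effect of over 55% in size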
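Viability of the 2HG-overproducing fibrosarcoma line after 48 hours of compound exposure at 37 degrees C was determined by luminescence with CellTiter-Glo, and concentration-effect curves were then fitted and categorized.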
KB-3-1 tox: KB-3-1 parental cell cytotoxicity; KB-3-1 viability, CellTiter-Glo ATP luminescence, 72 h; 400,000 compounds, 1.4% hits; Potency, µM (titrated, usually from 46.1 µM), actives largely listed as cytotoxic; further: on the % scale 0 is the no-effect control and ±100 the full control effect; nearly all actives have a fitted effect of over 60% in size
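Cells are dispensed, compounds pinned in, plates held at 37 °C for 72 h, then CellTiter-Glo is added and luminescence read after 10 minutes. Cell line: parental KB-3-1 in phenol-red-free DMEM, 10% FBS.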
MCF10A rerep: induces DNA re-replication in MCF 10a normal breast cells. MCF 10A DNA re-replication, Hoechst nuclear intensity, 48 h. Potency, µM (highest dose often 46.1 µM), for inactives: at the top dose activity, positive = re-replication, actives largely listed as activators. 350,000 compounds, 2.9% hits. AID 624296; further: % of control where 0% means no effect; nearly all actives have a fitted effect of over 50% in size
HT1080 IDH1KD tx: HT-1080 IDH1 knockdown cell toxicity (counter line); Potency, µM (doses to about 46.1 µM), for the others: at the top dose activity, negative = toxicity, actives largely listed as cytotoxic; 360,000 compounds, 2% hits; HT-1080 IDH1 knockdown viability, ATP luminescence, 48 h;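 further: 0% = DMSO wells and -100% = cell-free medium wells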
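After a 2 h attachment period, IDH1KD HT-1080 cells took pin-transferred compound for 48 h at 37 °C; ATP-based luminescence after 10 min room-temperature reagent incubation reported viability.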
* hit, by the source's call; i = inactive; ? = inconclusive; · = not tested or not shown; ! = a repeat was not active; [ ] = remark or other dose. Sampled rows, rich in hits. Any-hit rate of the full collection: about 7.9%. The call rests on the fitted dose curve; in most records, active means well fitted curve in the direction sought with a large enough effect; inconclusive means small, poorly fitted or top-dose-only effect, or another doubt; inactive means no such curve, though single readings can be large; an effect the other way counts as inactive or inconclusive. Potency means the concentration at half of the fitted maximal effect.

SMILES	KB-V1 MDR tox	SW480 rerep	HT1080NT lethal	KB-3-1 tox	MCF10A rerep	HT1080 IDH1KD tx
CCOC(=O)c1c(C)oc2ncnc(NCCCN3CCN(c4cc(C)ccc4C)CC3)c12	i	·	·	i	·	·
COc1ccccc1OCC(O)Cn1c(=N)n(Cc2ccccc2)c2ccccc21 (configuration not stated)	?	?	?	16µM*	?	-13%
O=C(/C=C/c1ccccc1Cl)NNC(=O)c1ccncc1	i	?	0%	i	6%	-2%
COc1ccc(-c2cc(-c3nnc(COC(=O)C4CC4)o3)c3ccccc3n2)cc1OC	?	21µM*	-10%	?	?	1%
CCc1cc(=O)[nH]c(SCCc2ccccc2)n1	8.2µM*	3%	12%	13µM*	?	3%
Cc1cc(C)n(-c2nc(NCC(C)O)c3c4c(sc3n2)COC(C)(C)C4)n1 (configuration not stated)	i	?	?	i	-2%	?
COc1ccc(/C=C/c2c(-c3ccc(OC)cc3)oc(=O)c3cc(OC)c(OC)cc23)cc1	i	7%	-3%	i	3%	10%
Cc1cccc(NC(=S)NNC(=O)c2ccccc2OC(F)F)c1	16µM*	-7%	3%	?	?	-3%
O=[N+]([O-])c1ccccc1S(=O)c1ccccc1[N+](=O)[O-]	?	·	21µM*	?	·	?
COc1cccc(/C=N/NC(=O)c2cc3c(OC)ccc(OC)c3[nH]2)c1O	i	-5%	?	?	10%	26µM*
N#Cc1ccsc1NC(=O)CN1CCN(S(=O)(=O)c2ccc3ccccc3c2)CC1	6.5µM*	-1%	1%	i	23%	0%
COc1ccc(CNC(=O)Cc2cn(C)c3ccccc23)c(OC)c1	i	-7%	-7%	i	-3%	1%
Cc1sc2nc(C3CC3)nc(SCC(=O)N3CCc4ccccc4C3)c2c1C	5.8µM*	3%	-1%	i	?	-6%
CCCn1nnc(NC(=O)COc2ccc(Cl)cc2)n1	i	-2%	7%	i	8%	8%
Cc1c(C(C)C)c(=O)n(-c2ccccc2)n1C	·	-3%	·	·	9%	·
CC(C)c1ccccc1Oc1c(C(F)(F)F)oc2c(CN3CCN(C)CC3)c(O)ccc2c1=O	i	·	·	i	·	·
O=c1c2cc(C(F)(F)F)ccc2sn1-c1ccccc1	21µM*	·	-16%	?	·	-5%
Cc1cccc[n+]1CCCCCCCCCC[n+]1ccccc1C	i	-22%	15%	1.5µM*	-2%	4%
N#CCC(=O)N/N=C\c1cc(Br)ccc1OC/C=C/c1ccccc1	i	?	-19%	i	17%	?
CCCCn1c(CCl)nc2cc(S(=O)(=O)N3CCOCC3)ccc21	?	13µM*	-10%	?	?	?
N#C/C(=C/c1ccc(Sc2nc3ccccc3[nH]2)o1)c1ccccc1F	3.7µM*	?	?	i	20%	?
COc1cccc(C2=NOC(C(=O)Nc3cccc(C(C)=O)c3)C2)c1OC (configuration not stated)	i	-3%	1%	i	17%	-3%
COc1ccc(/C=C2\Sc3ccc(C(=O)N4CCOCC4)cc3N(C)C2=O)cc1	i	-8%	4%	i	?	-6%
COc1ccccc1C(=O)N1CCCC(c2nc(-c3cc(OC)c(OC)c(OC)c3)no2)C1 (configuration not stated)	4.6µM*	-1%	6%	i	16%	18%
CSc1ccc(OC2CCN(Cc3ccccc3)CC2)cc1	16µM*	?	0%	i	?	-6%
SMILES	KB-V1 MDR tox	SW480 rerep	HT1080NT lethal	KB-3-1 tox	MCF10A rerep	HT1080 IDH1KD tx
Cc1cc(C(=O)NCc2ccccc2Cl)c2c(C)nn(-c3ccccc3)c2n1	?	·	·	i	·	·
c1ccc(Nc2nc(-c3ccccc3)c(-c3ccccc3)s2)cc1	·	·	-28%	·	·	?
c1ccc2c(c1)c1c(c3ccccc32)CN2CCCC2C1 (configuration not stated)	16µM*	18µM*	?	?	?	23µM*
CC1CC(C)CN(S(=O)(=O)c2cccc(C(=O)N3CCN(c4ccc(F)cc4)CC3)c2)C1 (configuration not stated)	i	-3%	-2%	i	28%	-23%
CC(=O)c1ccc(-n2nncc2C(C)(C)C)cc1	i	16%	?	i	6%	-6%[9.24 µM]
Cc1ccc(NC(=O)Cn2c(=O)n(CCCCC(=O)NCc3ccc4c(c3)OCO4)c(=O)c3ccccc32)cc1	i	·	·	i	·	·
CCn1c(/C=C/c2c[nH]c3ccccc23)nc2ccccc2c1=O	i	?	?	i	21µM*	-17%
CC1=Nc2ccccc2N=C(NC(=O)CSc2nnnn2-c2ccccc2)C1c1ccccc1 (configuration not stated)	13µM*	0%	-14%	i	8%	1%[9.24 µM]
OCCNc1nc(N2CCN(Cc3ccccc3)CC2)nc2ccccc12	21µM*	-2%	2%	i	15%	4%
COc1ccc([C@H]2CC(=O)C=C(c3ccc4[nH]ccc4c3)C2)cc1OC	i	3%[9.22 µM]	-10%	i	-5%	-1%
Cc1ccc(NS(=O)(=O)c2ccc(NC(=O)c3cccs3)cc2)c(C)c1	i	18%	-28%	i	?	-21%
O=C(NCCN1CCC(n2c(=O)[nH]c3ccccc32)CC1)c1ccc(F)c(C(F)(F)F)c1	i	·	?	i	·	?
COc1cccc(NC(=O)Cn2c(=O)n(-c3ccccc3)c(=O)c3oc4ccccc4c32)c1	21µM*	0%	?	?	16%	?
CC(C)c1ccc(-c2cc(C(=O)N3N=C(C(F)F)CC3(O)C(F)F)c3ccccc3n2)cc1 (configuration not stated)	?	?	?	?	4.5µM*	?
O=C(Cc1ccc(F)cc1)NO	·	·	17%	·	·	20%
COc1ccc(-c2c(C(F)(F)F)[nH]n3c(=O)cc(-c4ccccc4)nc23)cc1	?	29µM*	4%	i	2.6µM*	?
COc1cc(NC(=O)c2ccccc2Cl)c2ncccc2c1	?	?	?	?	4.6µM*	?
Nc1nnc(SCC(=O)Nc2cccc(S(=O)(=O)N3CCCCC3)c2)s1	i	?	-4%	i	?	-4%

From PubChem BioAssay
